# Screens (PubChem)
# Mtb FBA inh: Mtb FBA enzyme inhibitors, primary screen, biochemical, fluorescence, strain H37Rv | Fructose-bisphosphate aldolase (Mycobacterium tuberculosis (strain ATCC 25618 / H37Rv)), … | inhibition, % at 1 µM | purified M. tuberculosis FBA, fluorescence read-out | hit rate 2.3% among 360,000
# Target sequence (P9WQA3 whole entry, looked up): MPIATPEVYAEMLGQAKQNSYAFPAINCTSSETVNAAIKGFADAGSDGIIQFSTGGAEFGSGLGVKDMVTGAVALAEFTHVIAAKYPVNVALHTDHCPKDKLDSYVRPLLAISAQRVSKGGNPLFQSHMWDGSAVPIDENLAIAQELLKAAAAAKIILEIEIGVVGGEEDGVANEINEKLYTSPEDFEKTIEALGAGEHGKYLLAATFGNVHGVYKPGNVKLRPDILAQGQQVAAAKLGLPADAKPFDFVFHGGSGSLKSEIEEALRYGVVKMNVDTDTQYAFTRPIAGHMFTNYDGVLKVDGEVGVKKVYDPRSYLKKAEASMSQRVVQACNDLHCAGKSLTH
# RecA splice inh: Mtb RecA intein splicing inhibitors, primary screen, biochemical, fluorescence, HTS | hit rate 0.75% among 290,000 | AID 2221, 2009 | Protein RecA (Mycobacterium tuberculosis (strain ATCC 25618 / H37Rv)), P9WHJ3 | inhibition, % (concentration not given with the values) | cell-free RecA intein splicing; in the data active = inhibition above about 30%
# Rv3671c protease: Rv3671c serine protease inhibitors, primary screen, biochemical, fluorescence polarization, M. tuberculosis H37Rv; AID 2606, 2010; inhibition, % at 5.96 µM; hit rate 0.048% among 320,000; in the data active = inhibition above about 38%;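 also: extracellular domain of Rv3671c used as enzyme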
# UGM FP inh: M. tuberculosis UGM enzyme inhibitors, primary screen, biochemical, fluorescence polarization, single point; UDP-galactopyranose mutase (Mycobacterium tuberculosis (strain ATCC 25618 / H37Rv)), …; purified UGM, fluorescence polarization probe displacement; inhibition, % at 10 µM; hit rate 0.06% among 320,000; AID 504406, 2011; in the data active = inhibition above about 10%, passing the limit was not always enough
# GDH-TPI counter-1: GDH-TPI coupling enzyme inhibitors, primary screen, artefact control for M. tuberculosis FBA inhibitor project, biochemical, absorbance, full deck; GDH-TPI coupled enzyme counterscreen, NADH absorbance; AID 588335, 2011; hit rate 1.2% among 360,000; inhibition, % at 4.8 µM; in the data active = inhibition above about 30%
# Mtb bLac sens: beta-lactam sensitization of Mtb H37Rv, H37Rv; inhibition, % at 25 µM; M. tuberculosis H37Rv growth with meropenem, percent inhibition; hit rate 0.27% among 330,000; call rule not given here;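 also: growth measured after seven days incubation then overnight dye step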
# Mtb FBA confirm: M. tuberculosis aldolase blockers, biochemical, fluorescence, strain H37Rv, confirmation; inhibition, % at 1 µM; shares compounds with Mtb FBA inh; purified M. tuberculosis FBA, fluorescence read-out; hit rate 78% among 5,600
# GDH-TPI counter-2: GDH-TPI coupling enzyme inhibitors, artefact control for M. tuberculosis FBA inhibitor project, biochemical, fluorescence, high throughput; GDH-TPI coupled enzyme counterscreen; shares compounds with Mtb FBA inh; inhibition, % at 1 µM; hit rate 81% among 5,600; AID 652141, 2013; in the data active = inhibition above about 10%
# GDH-TPI dose: GDH-TPI coupling enzyme inhibitors, dose response, artefact control for M. tuberculosis FBA inhibitor project, biochemical, fluorescence, IC50; shares compounds with Mtb FBA inh; hit rate 79% among 170; AID 652145, 2013; IC50, µM; GDH-TPI coupled enzyme assay, artifact counterscreen; call rule not given here
# Numbers stand for hits; i = inactive; nt = not tested or not shown; + = active, no number. Hits are enriched below; roughly 4% of the tested compounds scored in any of these assays. Rule as the data show it, unless noted: active = inhibition above about 27%; inactive = the rest.
SMILES,Mtb FBA inh,RecA splice inh,Rv3671c protease,UGM FP inh,GDH-TPI counter-1,Mtb bLac sens,Mtb FBA confirm,GDH-TPI counter-2,others
O=C(CCCCCNC(=O)N1CCn2c1nc1ccccc12)N[C@@H](Cc1ccccc1)C(=O)O,i,i,i,i,i,i,nt,nt,
COc1ccc(OC)c(CN2CCN(C(=O)CN3C(=O)NC4(CCCC4)C3=O)CC2)c1,i,i,i,i,i,i,nt,nt,
CN(C)CCCNC(=O)c1cccc(-c2cnc3cccnn23)c1,102,nt,nt,nt,i,nt,+,+,
COc1ccccc1N1CCN(S(=O)(=O)CCNC(=O)CCc2ccccc2)CC1,i,nt,nt,nt,i,nt,nt,nt,
COc1cccc(/C=C/c2nc(S(=O)(=O)c3ccccc3)c(N3CCC(C(N)=O)CC3)o2)c1,38,nt,nt,nt,31,nt,i,i,GDH-TPI dose=1.3
CCn1c(SC)nnc1-c1ccc(S(=O)(=O)N2CCCCC2)cc1,28,i,i,i,i,i,42,34,
COc1ccc(N2C(=O)c3ccccc3NC23CCCCC3)cc1,36.6,i,i,i,i,i,110.8,108.8,
CN(Cc1ccccc1)C(=O)c1ccc(NC(=O)C2CCN(C(=O)OC(C)(C)C)CC2)cc1,i,nt,i,i,i,i,nt,nt,
CCS(=O)(=O)Nc1ccccc1C(N)=O,43.8,i,i,i,i,i,i,i,GDH-TPI dose=4.35
CCCCNC(=O)COC(=O)c1cc2c(C)nn(-c3ccccc3)c2s1,29,i,i,i,i,i,+,178,
O=c1[nH]c(=O)n(Cc2ccccc2)c2nc(-c3ccco3)cc(C(F)(F)F)c12,27,i,i,i,i,i,72,64,
COc1ccc(-c2cnc3c(NC(C)=O)cc(-c4ccccc4OC)cn23)cc1OC,i,nt,nt,nt,i,nt,nt,nt,
Cc1ccccc1OCC1Cn2c(nc3c2c(=O)n(C)c(=O)n3C)O1 (stereo unspecified),i,i,i,i,i,i,nt,nt,
CC1(C)S[C@@H]2[C@H](NC(=O)[C@H](N)c3ccccc3)C(=O)N2[C@H]1C(=O)OC1OC(=O)c2ccccc21 (stereo partly specified),66,nt,i,i,i,i,+,160,
O=C(NCc1ccccc1)c1cnc(Cc2c[nH]c3ccccc23)c(I)c1,i,nt,nt,nt,i,nt,nt,nt,
CCOc1ccc2nc(C)cc(C(=O)O)c2c1,87.0,i,i,i,i,i,73.9,50.7,
COc1ccc(C(=O)NCc2nnc(SCC(=O)N3CCCc4ccccc43)o2)cc1OC,i,nt,i,i,i,i,nt,nt,
COc1ccc(-c2cc(-c3ccco3)[nH]c(=O)c2C#N)cc1OC,49.3,i,i,i,i,i,44.2,35.8,
Cc1c(NC(=O)C(C)Sc2nc(N)cc(=O)[nH]2)c(=O)n(-c2ccccc2)n1C (stereo unspecified),i,nt,i,i,i,i,nt,nt,
CC(NS(=O)(=O)c1cc2c3c(c1)CCN3C(=O)CC2)c1ccccc1 (stereo unspecified),i,nt,nt,nt,i,nt,nt,nt,
O=C(NCc1cccc(C(F)(F)F)c1)c1ccc2c(c1)OCCO2,i,i,i,i,i,i,nt,nt,
O=C1c2ccccc2NC(c2ccccc2)N1CCCN1CCOCC1 (stereo unspecified),48,i,i,i,i,i,123,107,
O=S(=O)(c1ccc(NC(=S)NC23CC4CC(CC(C4)C2)C3)cc1)N1CCCCC1,i,nt,nt,nt,i,nt,nt,nt,
Cc1ccc(Nc2nc(N)c([N+](=O)[O-])c(NCc3ccco3)n2)cc1,i,i,i,i,i,i,nt,nt,
